The nature of test [1]: CEETOX_H295R_CORTIC: CeeTox H295R High-throughput Steroidogenesis Assay for Corticosterone (CORTIC) (AID 2283437).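 Further: corticosterone secreted into medium quantified by mass spectrometry.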 The conditions noted are these: actives raise or lower the signal. The procedure, abridged:
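48 h forskolin (10 uM) prestim, then 48 h chemical exposure, final DMSO 0.1%. Readout: corticosterone in medium by LC-MS/MS after MTBE extraction. Gain/loss fit vs DMSO; MTT viability in same wells.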

Test [2] can be described thus: CEETOX_H295R_CORTISOL: CeeTox H295R High-throughput Steroidogenesis Assay for Cortisol (AID 2283438). The settings on record: actives raise or lower the signal. The procedure, abridged: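 Cortisol synthesis by H295R cells is measured 48 h after chemical dosing, following a 48 h stimulation with 10 uM forskolin. Hormone is extracted and quantified by HPLC-MS/MS, and activity is fitted bidirectionally against the DMSO control.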

Test [3] is described as follows: CEETOX_H295R_DOC: CeeTox H295R High-throughput Steroidogenesis Assay for DOC (AID 2283439). The conditions noted are these: actives raise or lower the signal. The essentials:
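Steps: seed H295R, adhere overnight; 10 uM forskolin 48 h; replace with chemical medium (0.1% DMSO) 48 h; collect medium, MTBE extraction, HPLC-MS/MS for DOC. Viability then checked by MTT; cytotoxic chemicals diluted until viability ≥70%.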

Test [4] in a line: CEETOX_H295R_ESTRADIOL: CeeTox H295R High-throughput Steroidogenesis Assay for Estradiol (AID 2283440).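 Further: estradiol secreted into medium quantified by LC-MS/MS after dansyl derivatisation.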 The conditions noted are these: actives raise or lower the signal. The essentials: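 Estradiol secreted into the medium was measured by tandem mass spectrometry after liquid-liquid extraction and dansylation. Human H295R cells had been forskolin-primed (10 uM, 48 h) before a 48 h chemical exposure with 0.1% DMSO.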

A short description of test [5]: CEETOX_H295R_ESTRONE: CeeTox H295R High-throughput Steroidogenesis Assay for Estrone (AID 2283441). The settings on record: actives raise or lower the signal. The essentials:
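Estrone secreted into medium quantified by LC-MS/MS after dansyl chloride derivatization, following 48 h chemical exposure (0.1% DMSO final) of forskolin-prestimulated (10 uM, 48 h) H295R cells; gain or loss fitted against DMSO; MTT viability in same wells.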

Read-out in test [6]: Tumor necrosis factor receptor superfamily member 6 (Homo sapiens) (UniProt P25445)
Nature of the test: LTEA_HepaRG_FAS: Life Technologies and Expression Analysis (LTEA) Assay for Fas cell surface death receptor (FAS) using HepaRG (AID 2283447). The conditions noted are these: mRNA level, 48 h; actives raise or lower the signal. The essentials: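 Differentiated HepaRG cells in serum-free induction medium were exposed 48 h to 8 half-log concentrations up to 100 uM in 0.5% DMSO, in duplicate. FAS mRNA was measured by qRT-PCR normalised to ACTB, GAPDH and POLR2A; bidirectional fit versus DMSO.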

Read-out in test [7]: Cyclin D2 (CCND2), CCND2 (gene 894)
Nature of the test: LTEA_HepaRG_CCND2: Life Technologies and Expression Analysis (LTEA) Assay for Cyclin D2 (CCND2) using HepaRG (AID 2283449).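 Further: CCND2 transcript measured by TaqMan qRT-PCR and normalised to three housekeeping genes.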 The settings on record: mRNA level, 48 h; actives raise or lower the signal. The procedure, abridged: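 HepaRG, 48 h dosing, 8-pt half-log curve from 100 uM, 0.5% DMSO; duplicate wells. Readout: CCND2 transcript by microfluidic qRT-PCR, housekeeping-normalised; bidirectional fit vs DMSO baseline.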

Read-out in test [8]: Cyclin Dependent Kinase Inhibitor 1A (CDKN1A), CDKN1A (gene 1026)
Nature of the test: LTEA_HepaRG_CDKN1A: Life Technologies and Expression Analysis (LTEA) Assay for Cyclin Dependent Kinase Inhibitor 1A (CDKN1A) using HepaRG (AID 2283450). The settings on record: mRNA level, 48 h; actives raise or lower the signal. The essentials: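 Read-out is CDKN1A mRNA by TaqMan qRT-PCR, normalized to three housekeeping genes and fitted in both directions against the DMSO baseline. Human HepaRG cells were treated 48 h with test chemicals up to 100 uM in half-log steps, 0.5% DMSO.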

Read-out in test [9]: Cyclin D1 (CCND1), CCND1 (gene 595)
The test is described as follows: LTEA_HepaRG_CCND1: Life Technologies and Expression Analysis (LTEA) Assay for Cyclin D1 (CCND1) using HepaRG (AID 2283451).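 On AC50: differentiated human HepaRG liver cells in serum-free induction medium.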 The conditions noted are these: mRNA level, 48 h; actives raise or lower the signal. The essentials: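 HepaRG plated 48 h, medium switched to serum-free induction medium, chemicals added in duplicate (top 100 uM, half-log steps, 0.5% DMSO) for 48 h, cells lysed, RNA measured by TaqMan qRT-PCR.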

Read-out in test [10]: catalase (CAT), CAT (gene 847)
The test is described as follows: LTEA_HepaRG_CAT: Life Technologies and Expression Analysis (LTEA) Assay for catalase (CAT) using HepaRG (AID 2283452). The conditions noted are these: mRNA level, 48 h; actives raise or lower the signal. The procedure, abridged: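 HepaRG cells in serum-free induction medium, 0.5% DMSO vehicle, exposed 48 h in duplicate over 8 half-log concentrations from 100 uM. CAT mRNA measured by qRT-PCR, normalized to ACTB, GAPDH, POLR2A; bidirectional fit versus DMSO.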

Read-out in test [11]: flavin-containing dimethylaniline monooxygenases 3 (FMO3), FMO3 (gene 2328)
The test is described as follows: LTEA_HepaRG_FMO3: Life Technologies and Expression Analysis (LTEA) Assay for flavin-containing dimethylaniline monooxygenases 3 (FMO3) using HepaRG (AID 2283453).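 On AC50: differentiated human HepaRG liver cells in serum-free induction medium.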 The settings on record: mRNA level, 48 h; actives raise or lower the signal. The essentials:
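FMO3 transcript quantified by TaqMan qRT-PCR against three housekeeping genes after 48 h chemical exposure of HepaRG cells. Eight-point half-log series, top 100 uM, 0.5% DMSO vehicle; phenobarbital 1mM induction control; up- or down-regulation fitted.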

Read-out in test [12]: CFLAR gene, CFLAR (gene 8837)
Nature of the test: LTEA_HepaRG_CFLAR: Life Technologies and Expression Analysis (LTEA) Assay for CFLAR gene using HepaRG (AID 2283455). The settings on record: mRNA level, 48 h; actives raise or lower the signal. The procedure, abridged: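 qRT-PCR read-out (Fluidigm/TaqMan) of CFLAR mRNA, normalized to three housekeeping genes, in differentiated human HepaRG cells after 48 h chemical exposure; 8-point half-log series from 100 uM in 0.5% DMSO; bidirectional curve fitting versus DMSO.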

Read-out in test [13]: Forkhead box O1 (FOXO1), FOXO1 (gene 2308)
The test is described as follows: LTEA_HepaRG_FOXO1: Life Technologies and Expression Analysis (LTEA) Assay for Forkhead box O1 (FOXO1) using HepaRG (AID 2283456). The settings on record: mRNA level, 48 h; actives raise or lower the signal. The essentials:
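HepaRG, 48 h exposure, 8-pt half-log series from 100 uM in 0.5% DMSO, duplicates; Fluidigm qRT-PCR mRNA, housekeeping-normalised; bidirectional fit vs DMSO baseline.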

Read-out in test [14]: growth arrest and DNA damage 45 (GADD45A), GADD45A (gene 1647)
Nature of the test: LTEA_HepaRG_GADD45A: Life Technologies and Expression Analysis (LTEA) Assay for growth arrest and DNA damage 45 (GADD45A) using HepaRG (AID 2283458). The settings on record: mRNA level, 48 h; actives raise or lower the signal. The essentials:
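Transcript induction or loss, quantified by TaqMan qRT-PCR against three housekeeping genes, is the read-out. HepaRG cells received chemicals for 48 h across eight half-log concentrations from 100 uM in 0.5% DMSO; gain and loss fitted relative to DMSO.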

Read-out in test [15]: Forkhead box O3 (FOXO3), FOXO3 (gene 2309)
Nature of the test: LTEA_HepaRG_FOXO3: Life Technologies and Expression Analysis (LTEA) Assay for Forkhead box O3 (FOXO3) using HepaRG (AID 2283459). The conditions noted are these: mRNA level, 48 h; actives raise or lower the signal. The essentials: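 qRT-PCR readout of FOXO3 transcript, normalized to three housekeeping genes (ACTB, GAPDH, POLR2A); gain or loss fitted against 0.5% DMSO vehicle. HepaRG cells, 48 h chemical exposure, 8-point half-log series, top 100 uM.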

Read-out in test [16]: ABC Transporter (ABCB1), ABCB1 (gene 5243)
The test is described as follows: LTEA_HepaRG_ABCB1: Life Technologies and Expression Analysis (LTEA) Assay for ABC Transporter (ABCB1) using HepaRG (AID 2283460). The conditions noted are these: mRNA level, 48 h; actives raise or lower the signal. The essentials: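 HepaRG, 48 h exposure, 8-pt half-log series from 100 uM, 0.5% DMSO vehicle, duplicates. Readout: ABCB1 transcript by Fluidigm TaqMan qRT-PCR, housekeeping-normalized; bidirectional curve fit vs DMSO baseline.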

A short description of test [17]: CEETOX_H295R_PROG: CeeTox H295R High-throughput Steroidogenesis Assay for Progesterone (PROG) (AID 2283442). The conditions noted are these: actives raise or lower the signal. The procedure, abridged: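 Steps: seed H295R cells and let them adhere overnight; prime 48 h with 10 uM forskolin; dose with compound in DMSO at 0.1% final for 48 h; extract medium steroids with MTBE; measure progesterone by LC-MS/MS. MTT viability was run in the same wells.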

Read-out in test [18]: Fatty acid synthase (Homo sapiens) (UniProt P49327)
The test is described as follows: LTEA_HepaRG_FASN: Life Technologies and Expression Analysis (LTEA) Assay for Fatty Acid Synthase (FASN) using HepaRG (AID 2283448).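 On AC50: differentiated human HepaRG liver cells in serum-free induction medium.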 The settings on record: mRNA level, 48 h; actives raise or lower the signal. The essentials:
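Cells were plated, cultured 48 h, switched to serum-free induction medium, then dosed in duplicate (max 100 uM, half-log dilutions, 0.5% DMSO) for 48 h. RNA was then isolated and FASN quantified by qRT-PCR.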

Read-out in test [19]: Cytochrome P450 (CYP1A1), CYP1A1 (gene 1543)
Nature of the test: LTEA_HepaRG_CYP1A1: Life Technologies and Expression Analysis (LTEA) Assay for Cytochrome P450 (CYP1A1) using HepaRG (AID 2283454). The conditions noted are these: mRNA level, 48 h; actives raise or lower the signal. The procedure, abridged:
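HepaRG, 48 h post-plating switched to serum-free induction medium; 8-pt conc-response (top 100 uM, half-log, 0.5% DMSO), duplicates, 48 h. Lysis in RLT, TaqMan qRT-PCR for CYP1A1; gain or loss vs DMSO.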

Active and inactive are the calls of the source. How the source made its calls: active means hit-call score of the fitted dose curve at least 0.9, where 1 is the maximum; inactive means score below 0.9.

Chain of Fatty acid synthase (Homo sapiens) (P49327 whole entry, looked up): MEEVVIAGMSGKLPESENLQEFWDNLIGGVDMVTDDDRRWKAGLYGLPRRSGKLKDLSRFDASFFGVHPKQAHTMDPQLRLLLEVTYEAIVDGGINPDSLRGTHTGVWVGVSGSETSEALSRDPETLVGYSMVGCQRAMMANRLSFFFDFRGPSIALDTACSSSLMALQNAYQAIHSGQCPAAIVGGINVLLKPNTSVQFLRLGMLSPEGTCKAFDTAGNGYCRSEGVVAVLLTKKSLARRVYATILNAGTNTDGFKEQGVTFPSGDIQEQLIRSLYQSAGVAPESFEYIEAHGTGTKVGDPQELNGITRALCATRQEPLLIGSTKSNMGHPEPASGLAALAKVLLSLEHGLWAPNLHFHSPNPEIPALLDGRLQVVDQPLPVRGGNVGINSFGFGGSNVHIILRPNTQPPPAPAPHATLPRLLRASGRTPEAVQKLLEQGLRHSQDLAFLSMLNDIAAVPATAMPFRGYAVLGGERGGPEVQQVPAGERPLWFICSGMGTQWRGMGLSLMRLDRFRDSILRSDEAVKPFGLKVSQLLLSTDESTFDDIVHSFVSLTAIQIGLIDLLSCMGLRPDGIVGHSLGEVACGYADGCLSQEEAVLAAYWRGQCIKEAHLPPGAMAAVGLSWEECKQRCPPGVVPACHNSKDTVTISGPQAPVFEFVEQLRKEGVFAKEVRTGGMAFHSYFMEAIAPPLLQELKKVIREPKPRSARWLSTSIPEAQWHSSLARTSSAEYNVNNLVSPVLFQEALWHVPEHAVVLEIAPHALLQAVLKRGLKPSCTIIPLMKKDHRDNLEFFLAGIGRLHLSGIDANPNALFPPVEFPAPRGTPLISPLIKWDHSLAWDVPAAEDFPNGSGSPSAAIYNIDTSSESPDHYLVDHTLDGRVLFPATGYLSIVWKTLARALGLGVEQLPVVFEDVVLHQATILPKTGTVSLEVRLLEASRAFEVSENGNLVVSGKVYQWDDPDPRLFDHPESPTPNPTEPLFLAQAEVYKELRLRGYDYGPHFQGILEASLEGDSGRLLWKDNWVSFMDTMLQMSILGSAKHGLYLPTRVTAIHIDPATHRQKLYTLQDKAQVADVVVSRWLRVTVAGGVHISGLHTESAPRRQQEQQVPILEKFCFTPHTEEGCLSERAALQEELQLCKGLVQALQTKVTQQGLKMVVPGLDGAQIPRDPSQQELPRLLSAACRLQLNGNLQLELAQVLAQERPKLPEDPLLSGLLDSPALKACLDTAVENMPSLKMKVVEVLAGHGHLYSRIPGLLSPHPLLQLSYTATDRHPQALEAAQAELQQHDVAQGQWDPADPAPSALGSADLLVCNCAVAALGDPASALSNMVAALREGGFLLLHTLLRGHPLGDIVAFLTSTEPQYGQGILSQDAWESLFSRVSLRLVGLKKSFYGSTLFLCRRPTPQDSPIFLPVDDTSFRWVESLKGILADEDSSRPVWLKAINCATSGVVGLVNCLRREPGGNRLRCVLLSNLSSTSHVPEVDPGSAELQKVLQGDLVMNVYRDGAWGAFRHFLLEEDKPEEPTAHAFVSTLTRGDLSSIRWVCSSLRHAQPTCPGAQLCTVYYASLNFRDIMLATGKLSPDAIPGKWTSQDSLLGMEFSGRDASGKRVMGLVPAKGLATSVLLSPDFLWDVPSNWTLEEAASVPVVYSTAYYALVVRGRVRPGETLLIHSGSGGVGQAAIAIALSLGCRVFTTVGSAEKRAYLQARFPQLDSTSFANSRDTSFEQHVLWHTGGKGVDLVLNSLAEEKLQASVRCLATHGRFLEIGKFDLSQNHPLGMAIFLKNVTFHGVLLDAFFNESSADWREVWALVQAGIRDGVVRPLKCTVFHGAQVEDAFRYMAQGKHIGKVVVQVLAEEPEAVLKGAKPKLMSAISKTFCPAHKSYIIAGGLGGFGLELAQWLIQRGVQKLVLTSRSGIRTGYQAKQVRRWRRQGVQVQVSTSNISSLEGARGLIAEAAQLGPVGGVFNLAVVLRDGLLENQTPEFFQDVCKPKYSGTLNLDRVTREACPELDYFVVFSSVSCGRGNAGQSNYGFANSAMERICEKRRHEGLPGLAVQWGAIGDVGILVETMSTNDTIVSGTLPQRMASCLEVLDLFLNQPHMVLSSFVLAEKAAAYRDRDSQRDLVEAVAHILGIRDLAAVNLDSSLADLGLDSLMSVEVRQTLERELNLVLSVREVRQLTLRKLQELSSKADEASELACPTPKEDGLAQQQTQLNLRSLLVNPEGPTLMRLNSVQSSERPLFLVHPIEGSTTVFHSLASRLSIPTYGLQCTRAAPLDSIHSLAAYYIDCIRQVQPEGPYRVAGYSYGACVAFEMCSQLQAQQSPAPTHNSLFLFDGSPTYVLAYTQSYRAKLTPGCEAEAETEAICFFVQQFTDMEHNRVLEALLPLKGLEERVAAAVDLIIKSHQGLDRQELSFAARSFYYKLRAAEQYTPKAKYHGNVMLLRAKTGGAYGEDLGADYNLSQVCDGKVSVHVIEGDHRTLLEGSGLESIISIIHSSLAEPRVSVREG

One may read the AC50 as the concentration at which the activity in the assay is half-maximal. As to `c1ccc2c(c1)-c1cccc3c1c-2cc1ccccc13`, the outcome in [1], in [2], in [4], in [5], in test [6] and in [7] was inactive. Besides, the result in [8] and in test [14] was inactive. Moreover, the AC50 in [3] is 1.84 µM (active); in [9], 5.32 µM (active); in test [10] it was 15.1 µM (active); in [11], 18.4 µM (active); in test [12], 10.6 µM (active); in [13], 5.04 µM (active). The AC50 in test [15] is 4.9 µM (active); in test [16] it was 15.5 µM (active).
Take `CCCCCCCCCCCCCCO`: the compound was classed as inactive in test [4], in [5], in test [17], in test [6], in test [18] and in test [7]. The outcome in test [8], in [9], in [10], in [11], in [13] and in test [14] was inactive. For the same compound, the call in test [15] and in [16] was inactive.
Turning to `CC(C)c1nnc2ccc(-c3ocnc3-c3cc(F)ccc3F)cn12`, the compound was called inactive in test [1], in test [2], in [3], in test [4], in [5] and in test [17]. The call in test [6], in [8], in test [13], in test [14], in [15] and in test [16] was inactive. Also, the concentration at half-maximal activity (AC50) was 50 µM (active) in [18], 50 µM (active) in test [10], 63.6 µM (active) in test [11] and 29.9 µM (active) in test [19].
With `O=S(=O)(O)c1ccc(N=Nc2c(O)ccc3cc(S(=O)(=O)O)ccc23)cc1`, the result in test [6], in [18], in test [7], in test [8], in test [10] and in [11] was inactive. Also, the compound was called inactive in test [12], in test [13], in test [14], in test [15] and in [16]. Also, the AC50 in test [19] is 50 µM (active).
Consider `NC(=O)N(O)[C@@H]1COc2cc(OCc3ccccc3)ccc21`, for which the call in [6], in test [18], in test [7], in test [8], in [10] and in [11] was inactive. The call in test [12], in [13], in test [14], in test [15] and in test [16] was inactive.
Turning to `O=c1[nH]cnc2c1ncn2[C@H]1CC[C@@H](CO)O1`, the compound was classed as inactive in [6], in test [18], in test [7], in [8], in test [9] and in [10]. The outcome in test [11], in test [12], in test [13], in test [14], in [15] and in test [16] was inactive.
On to `C=CN1CCCC1=O`, for which the outcome in test [6], in test [18], in test [7], in test [8], in test [9] and in [10] was inactive. The call in [11], in test [12], in test [13], in test [14], in [15] and in [16] was inactive.
For the compound `Cc1nc(-c2ccccn2)ncc1C(=O)Nn1cc(C)c2cc(F)ccc21`, the compound was classed as inactive in test [6], in test [18], in test [8], in test [9], in [13] and in test [14]. Besides, the result in [15] was inactive. Further, the AC50 in test [7] was 1.49 µM (active); in test [10], 50 µM (active); in test [11], 85.2 µM (active); in test [19], 18.6 µM (active); in test [16] it was 2.77 µM (active).

These data come from PubChem BioAssay (EPA / NIEHS).
